PglD DTNB = PglD (C. jejuni) enzyme inhibition; purified PglD enzyme, DTNB colorimetric CoA detection; inhibition, % at 12.5 µM; actives 0.098% (n = 360,000); AID 602405; in the data active means inhibition above about 16%, passing the limit was not always enough
CFTR F508del cor = CFTR F508del correction in bronchial cells; CFBE cells, YFP halide quenching; stimulated with forskolin plus potentiator P3; % fluorescence drop versus neutral controls; actives 0.36% (n = 350,000); AID 720511; activity (quench increase), % at 7.58 µM;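 active means mean added fluorescence quench of at least 8% versus neutral control, with both replicates also reaching 8%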;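 further: cells transiently co-express mutant CFTR-F508del with the halide-sensitive YFP; corrector assay measuring rescue of mutant channel to the surface after 24 h compound exposure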
C2C12 statin = protects C2C12 myotubes from simvastatin toxicity; AID 602340; rescue of ATP level, % at 7.49 µM; ATP luminescence, 48 h; scaled: DMSO 0, geranylgeraniol control 100; actives 0.78% (n = 330,000);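 active means mean ATP rescue above about 67%, or every replicate alone reaching that limit, limit read from the data, passing the limit was not always enough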;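 further: myotubes were challenged with 10 µM simvastatin during compound exposure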
ARNT TACC3 PPI = disruptors of human ARNT/TACC3 interaction; actives 0.66% (n = 390,000); AID 623870; AlphaScreen His-ARNT PAS-B/GST-TACC3 binding, luminescence; TACC3 fragment carries E629A point mutation; inhibition, % at 9.99 µM;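 active means mean inhibition of replicates at least 50% and at least half of replicates each reaching 50%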;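 further: 0% = complete ARNT plus TACC3 wells and 100% = ARNT alone without TACC3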
An asterisk follows results filed as active; x = no result given; ! = a repeat was not active. A selection: hits, their analogues and other compounds. The true share with any hit is near 1.4%.

SMILES	PglD DTNB	CFTR F508del cor	C2C12 statin	ARNT TACC3 PPI
CC(=NNC(=O)c1ccncc1)c1ccc(O)cc1O	2	5	-3	85*
Cc1cc(C)cc(NC(=O)CSc2ccc(-c3ccccn3)nn2)c1	-1	1	-4	11
CCN1CCCC(OC(=O)c2cc(-c3ccccc3Cl)nc3ccccc23)C1 (configuration not stated)	x	12*	x	9
Cc1ccccc1S(=O)(=O)N1C[C@H](O)COC[C@H]2O[C@H](CC(=O)N3CCOCC3)CC[C@@H]21	-2	-1	7	3
CCCN1[C@@H]2c3ccc(-c4ccc(F)cc4)c(=O)n3C[C@@H]2[C@@H](CO)[C@@H]1C(=O)OC	-6	-1	-2	-1
CC1=C(C(=O)NCc2ccccc2)C(c2cccs2)NC(=S)N1 (configuration not stated)	-1	-2	98*	-1
Fc1ccc(NC(=S)Nc2ccc(F)c(Cl)c2)cc1Cl	4	x	69*	-5
C[C@@H]1CCCCO[C@H](CN(C)C(=O)c2ccncc2)[C@@H](C)CN([C@@H](C)CO)C(=O)c2cc(NC(=O)Cc3ccccc3)ccc2O1	-2	-1	45	-8
Nc1ccn(CC(=O)NCc2ccccc2)c(=O)n1	7	-5	-5	-1
COc1ccc(S(=O)(=O)Nc2ccc3c(c2)C(=O)N([C@H](C)CO)C[C@@H](C)[C@@H](CN(C)Cc2ccc(C(F)(F)F)cc2)O3)cc1	-3	9.2*	39	1
O=C(COC(=O)c1cncc(Br)c1)Nc1nnc(-c2ccccc2)o1	-4	2	5	-3
O=C(Nc1ccc(Cl)cc1)Nc1ccccc1CC[N+](=O)[O-]	-8	-3	104*	3
C1CCC(C(CC2CCCCN2)C2CCCCC2)CC1 (configuration not stated)	-6	9.9*!	-18	6
N#Cc1c2n(c3c(=O)n(Cc4ccc(Cl)cc4)cnc13)CCCCC2	5	x	95*	4
CC(C)(C)NC(=O)Cn1nc(C(F)(F)F)c2c1CCCC2	x	1	x	x
COc1cccc2c1C(=N)c1c(O)c3c(c(O)c1C2=O)CC(O)(C(C)=O)CC3OC1CC(N)C(O)C(C)O1 (configuration not stated)	x	x	x	49*
O=C(COC(=O)C1CC2CCCC(C1)C2=O)c1cccc(Br)c1 (configuration not stated)	-2	-3	-6	-33
c1ccc(CN2C3=NCCCN3c3ccccc32)cc1	3	x	79*	-1
O=C(Cn1cnc2ccccc2c1=O)Nc1nc2ccccc2s1	x	-1	x	-3
C[C@@H]1CN([C@H](C)CO)C(=O)c2cc(NS(=O)(=O)c3ccccc3)ccc2O[C@@H](C)CCCCO[C@H]1CN(C)S(=O)(=O)c1ccc(F)cc1	-1	3	0	0
CC(C)NC(=O)N(C)C[C@H]1Oc2ccc(NC(=O)Nc3ccccc3)cc2C(=O)N([C@@H](C)CO)C[C@H]1C	-2	-5	-25	-4
Cc1ccccc1S(=O)(=O)N(C)C[C@@H]1OCc2ccccc2-c2ccccc2C(=O)N([C@@H](C)CO)C[C@@H]1C	1	1	x	4
O=C(CC1CC1)N[C@H]1CC[C@@H](CCNS(=O)(=O)c2ccc(F)cc2)O[C@H]1CO	0	-2	2	-16
CN=c1scc(-c2ccccc2F)n1/N=C(\C)c1cccnc1	x	0	x	40*
C[C@@H]1CCCCO[C@@H](CN(C)C(=O)Nc2cccc3ccccc23)[C@@H](C)CN([C@@H](C)CO)C(=O)c2cc(NC(=O)Nc3ccc(C(F)(F)F)cc3)ccc2O1	x	1	x	x
SMILES	PglD DTNB	CFTR F508del cor	C2C12 statin	ARNT TACC3 PPI
Cc1ccccc1C(=O)Nc1cccc(C(=O)N/N=C/c2ccccn2)c1	-6	1	-8	46*
COc1ccc2nc(NN=C(C)c3ccccn3)cc(C)c2c1	x	-1	x	70*
O=c1[nH][nH]cc1C=Nc1cc(Cl)ccc1O	x	x	0	49*
O=C(O)CCSCCC(=O)O	-8	x	91*	-9
C[C@H]1CN([C@@H](C)CO)C(=O)Cc2cc(N(C)C)ccc2O[C@H]1CN(C)Cc1ccccc1	1	-1	1	-6
Cc1cccn2c(=O)c3cc(C(=O)NCCC4=CCCCC4)n(C)c3nc12	0	-3	127*	-4
Oc1ccc(/C=N/n2c(-c3ccco3)csc2=Nc2cccnc2)c(O)c1	1	x	27	64*
Cc1nnc(N/N=C/C(C)c2ccccc2)[nH]c1=O (configuration not stated)	x	3	x	63*
Cc1noc(C)c1NC(=O)Nc1ccc2c(c1)CC(=O)N([C@H](C)CO)C[C@H](C)[C@@H](CN(C)C(=O)Nc1ccc3c(c1)OCO3)O2	0	-1	-15	1
C[C@@H](NC(=O)C[C@@H]1C=C[C@H](NC(=O)CN2CCOCC2)[C@H](CO)O1)c1ccccc1	-3	-2	4	0
O=C1OCCN1S(=O)(=O)Nc1ccccc1	-3	4	11	-10
CCCCC(=O)OCC(=O)C1(O)Cc2c(O)c3c(c(O)c2C(OC2CC(NC(=O)C(F)(F)F)C(O)C(C)O2)C1)C(=O)c1c(OC)cccc1C3=O (configuration not stated)	x	3	x	-4
COc1ccc(CN(C)C[C@@H]2Oc3ccc(NC(=O)Nc4ccc(C(F)(F)F)cc4)cc3C(=O)N([C@@H](C)CO)C[C@H]2C)cc1	-3	1	-58	8
NNC(=O)CSc1cccc2cccnc12	x	x	x	48*
COc1cc(/C=C2/SC(=S)N(Cc3ccccc3)C2=O)cc(Cl)c1O	-4	8.1*	6	1
CCC(=O)N1CC2(CCN(Cc3ccc(Cl)cc3)CC2)c2c(n(C)c3cc(OC)ccc23)[C@H]1CO	x	14*	x	x
CCCCNc1oc(-c2cccs2)nc1S(=O)(=O)c1ccccc1	-5	x	131*	2
O=C(N[C@H]1CC[C@H](CCn2cc(C3CC3)nn2)O[C@@H]1CO)c1cccnc1	-1	-1	-3	-23
O=C(Nc1ccccc1)N1CCCCN2[C@H](CO)[C@H](c3ccc(C#Cc4ccccn4)cc3)[C@H]2C1	2	3	x	11*
C=CCN=c1scc(-c2ccco2)n1/N=C/c1ccc(O)c(O)c1O	x	0	x	49*
N#C/C(=C\c1ccccn1)c1nc2ccccc2s1	-3	41*	25	-6
COc1cccc2c1C(=O)c1c(O)c3c(c(O)c1C2=O)CC(O)(C(C)=O)CC3OC1CC(O)C(O)C(C)O1 (configuration not stated)	x	19*	x	18
COCCN(CCOC)S(=O)(=O)c1ccc(C(=O)Nc2nnc(C)o2)cc1	-6	x	1	57*
NC1=C(Br)C(=O)c2ncccc2C1=O	x	-5	x	64*
Cc1ccccc1C(=O)N1CCN(c2ccc([N+](=O)[O-])c(NCc3ccco3)c2)CC1	-10	x	130*	4

From PubChem
